Test results published in PubChem BioAssay.
Records with an inconclusive call do not appear. Activity calls are given as the source filed them.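 The calls were made as follows, unless noted: active = growth inhibition above 25% in both replicates, a cutoff set 3 SD above the mean; inconclusive = above 25% in only one replicate; inactive = the rest.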

What was measured:
[1] = HUVEC growth inhibition – cell-based, human, primary screen (AID 575;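 active = viability at or below 30% in both replicate assays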;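 also: 100% = median of untreated cell wells with 0.1% DMSO on each plate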); details: HUVEC proliferation, CellTiter-Glo luminescence, 72 h; at 10 µM; stronger effect = lower value
[2] = growth inhibitors of H69AR lung tumor, primary screen, human, duplicate replicates (AID 580;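 active = viability at or under a set limit in both replicates, limit being median viability minus 3 SD, cut at about 48% in these data, passing the limit was not always enough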;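 also: 100% = mean luminescence of untreated wells and 0% = no signal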); details: H69AR lung tumor cells viability, ATP luminescence, 72 h; at 10 µM; stronger effect = lower value
[3] = reversal of MRP1-mediated doxorubicin resistance, pilot screen, H69AR cells, doxorubicin co-treatment (AID 601;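 active = viability loss from added drug above about 55%, and viability with drug at most 40%, in both replicates, limit read from the data, passing the limit was not always enough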); details: CellTiter-Glo, 72 h, at 10 µM; for differential viability (reversal): stronger effect = higher value
[4] = 384-well plate pilot, post-Golgi transport modulator project, inhibition of yeast transport mutant growth (AID 636; in the data active = inhibition above about 31%); details: absorbance 615 nm, about 18 h, stronger effect = higher value
[5] = growth suppression of yeast trafficking mutant, preliminary HTS, modulators of trafficking downstream of Golgi apparatus project, 1536-format plate, OD 615 nm (AID 637; in the data active = inhibition above about 30%); details: yeast transport mutant growth, absorbance 615 nm, 18 h; stronger effect = higher value
[6] = OD615 S. cerevisiae growth inhibition, permissive medium, pilot counter-assay, permissive growth control for S. cerevisiae lifespan shortening project (AID 705); details: OD615, 24 h, at 10 µM, stronger effect = higher value
[7] = Restrictive medium S. cerevisiae growth inhibition, OD615, pilot screen of yeast lifespan reduction project, restrictive growth control (AID 706;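 active = growth inhibition above a set limit, 3 SD over mean compound inhibition, in both replicates, cut at about 43% in these data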;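 also: modified DeaD lifespan yeast strain shifted to restrictive glucose medium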); details: OD615, 48 h, at 10 µM, stronger effect = higher value
[8] = viability gain of MRP-1-high H69AR cells under doxorubicin, pilot screen, MRP-1 activator project, CellTiter-Glo, duplicate (AID 807;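 active = viability increase at or above a cutoff of the median across tested compounds plus 3 SD, cut at about 8.5% in these data, passing the limit was not always enough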;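 also: compound pretreatment 18-22 h then 72 h combined with doxorubicin; 0% = doxorubicin alone and 100% = vehicle without doxorubicin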); details: H69AR viability with doxorubicin, CellTiter-Glo luminescence; at 10 µM; stronger effect = higher value
[9] = growth suppression of beta-catenin knockout HCT116, pilot screen, human colon tumor cells (AID 823;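 active = cell viability at or below a set limit in both duplicate runs, the limit being the all-compound median minus 4 SD, cut at about 23% in these data, passing the limit was not always enough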;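 also: 0% = wells killed by 20 µM Hyamine and 100% = untreated DMSO cell wells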); details: CellTiter-Glo, 60 h, at 10 µM, stronger effect = lower value
[10] = growth suppression of PTEN-deleted HCT116, pilot screen, cell-based, HCT116 clonal line, CellTiter-Glo (AID 824;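 active = viability at or below 27.92% in each of two runs, the all-compound median minus 4 SD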;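 also: 0% = 20 µM Hyamine control and 100% = vehicle cell control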); details: 60 h, at 10 µM, stronger effect = lower value
[11] = inhibitors of the yeast RAM network, pilot screen, dse1pr::URA3 reporter, 5-FOA selection (AID 869;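 active = inhibition over a set limit, the all-compound mean plus 3 SD, in both replicate runs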;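 also: 0% = DMSO wells with no growth and 100% = 10 µM 1-NA-PP1 with full growth; RAM network block rescues cells from 5-FOA so hits raise OD615 growth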); details: S. cerevisiae dse1pr::URA3 5-FOA growth, OD615, 2 d; at 10 µM; stronger effect = higher value; strain carries analog-sensitive mutant Cbk1 kinase
[12] = RAM signaling pathway blockade in yeast – S. cerevisiae, Pdr1DBD-CYC8 efflux-inhibited sensitized strain, primary screen (AID 1298;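 active = RAM network inhibition above 8.4% in each of two replicates, 3 SD over the compound average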;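 also: 0% = DMSO untreated cells without growth and 100% = 10 µM 1-NA-PP1 full growth; higher means more yeast growth rescued from 5-FOA killing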); details: S. cerevisiae cbk1-as DSE1-URA3 strain, 5-FOA growth OD615, 2 d; at 50 µM; stronger effect = higher value
[13] = H69AR cells + 2 uM doxorubicin, measured here: viability with 2 uM doxorubicin, stronger effect = lower value
[14] = H69AR cells, compound alone cytotoxicity

| SMILES | viability [1] | viability [2] | differential viability (reversal) ([3]; H69AR cells + 2 uM doxorubicin) | viability [3, 13] [%] | viability [3, 14] [%] | inhibition [4] | inhibition [5] | growth inhibition [6] | growth inhibition [7] | viability increase [8] | viability [9] | viability [10] | inhibition [11] | RAM network inhibition [12] |
| --- | --- | --- | --- | --- | --- | --- | --- | --- | --- | --- | --- | --- | --- | --- |
| Cc1ccc(-c2cc(C(F)F)nc(N3CCC(C)CC3)n2)cc1 | 85.7% (inactive) | 91.1% (inactive) | 1.39% (inactive) | 89.7 | 91.1 | -4.47% (inactive) | 1.75% (inactive) | 3.35% (inactive) | 6.11% (inactive) | 1.95% (inactive) | 100% (inactive) | 101% (inactive) | 2.67% (inactive) | 6.64% (inactive) |
| COc1ccc(-c2nn(-c3ccccc3)cc2/C=N/n2cnnc2)cc1OC | 79.3% (inactive) | 79.8% (inactive) | -11.2% (inactive) | 91 | 79.8 | -6.84% (inactive) | -0.63% (inactive) | 2.04% (inactive) | 17.4% (inactive) | -4.33% (inactive) | 88% (inactive) | 84% (inactive) | -0.92% (inactive) | -1.68% (inactive) |
| Cc1ccc(S(=O)(=O)c2nc(-c3ccco3)oc2SCC(=O)NCC2CCCO2)cc1 (stereo not drawn) | 101% (inactive) | 92.8% (inactive) | 6.32% (inactive) | 86.4 | 92.8 | -0.13% (inactive) | -3.02% (inactive) | 0.025% (inactive) | 0.35% (inactive) | -2.88% (inactive) | 101% (inactive) | 104% (inactive) | 1.47% (inactive) | 2.72% (inactive) |
| COC(=O)c1cccc(NC(=O)C2COc3ccccc3O2)c1C (stereo not drawn) | 116% (inactive) | 100% (inactive) | 8.78% (inactive) | 91.4 | 100 | -1.71% (inactive) | -6.98% (inactive) | -14.9% (inactive) | -21.5% (inactive) | 0.68% (inactive) | 106% (inactive) | 99% (inactive) | -0.07% (inactive) | 3.78% (inactive) |
| O=C(c1ccc(NS(=O)(=O)c2cccs2)cc1)N1CCCCC1 | 72.9% (inactive) | 89.9% (inactive) | -7.68% (inactive) | 97.5 | 89.9 | -2.63% (inactive) | -9.05% (inactive) | 1.61% (inactive) | -2.64% (inactive) | -1.41% (inactive) | 93.8% (inactive) | 96.8% (inactive) | 0.805% (inactive) | 1.56% (inactive) |
| CCn1c(CCNC(=O)c2ccc(OC)c(OC)c2)nc2ccccc21 | 103% (inactive) | 83.2% (inactive) | 6.54% (inactive) | 76.6 | 83.2 | -5.92% (inactive) | -2.22% (inactive) | -10.8% (inactive) | -11.1% (inactive) | -2.22% (inactive) | 102% (inactive) | 99.2% (inactive) | 1.87% (inactive) | 4.36% (inactive) |
| COc1ccc(C)cc1NC(=O)CNC(=O)Cn1ccc2ccccc2c1=O | 112% (inactive) | 92.8% (inactive) | 6.84% (inactive) | 85.9 | 92.8 | -1.18% (inactive) | 1.59% (inactive) | -17.2% (inactive) | -3.23% (inactive) | -2.41% (inactive) | 89% (inactive) | 90.3% (inactive) | 1.96% (inactive) | 5.68% (inactive) |
| COc1ccccc1NC(=O)N(Cc1ccccc1)c1ccccn1 | 83.4% (inactive) | 85.3% (inactive) | -5.91% (inactive) | 91.2 | 85.3 | -5.58% (inactive) | -4.92% (inactive) | -9.36% (inactive) | -2.62% (inactive) | 0.35% (inactive) | 87% (inactive) | 88.6% (inactive) | 2.24% (inactive) | 6.47% (inactive) |
| Cc1ccc(C)c(NC(=O)C2CCC(C)(C(=O)O)C2(C)C)c1 (stereo not drawn) | 98.8% (inactive) | 97.8% (inactive) | 5.67% (inactive) | 92.1 | 97.8 | 2.08% (inactive) | -0.79% (inactive) | -12.8% (inactive) | -13.8% (inactive) | -1.13% (inactive) | 97% (inactive) | 99% (inactive) | 0.355% (inactive) | 0.93% (inactive) |
| CCc1cc2c(NCCC(=O)O)ncnc2s1 | 83.3% (inactive) | 97.6% (inactive) | 5.87% (inactive) | 91.7 | 97.6 | -3.51% (inactive) | -0.48% (inactive) | -7.78% (inactive) | -13.1% (inactive) | -1.99% (inactive) | 101% (inactive) | 99.6% (inactive) | 3.42% (inactive) | 2.49% (inactive) |
| Cc1cc2ncn(C(=O)N3CCOCC3)c2cc1C | 95.4% (inactive) | 92.2% (inactive) | 7.56% (inactive) | 84.6 | 92.2 | -2.47% (inactive) | -6.03% (inactive) | 0.665% (inactive) | -2.19% (inactive) | -1.25% (inactive) | 97.3% (inactive) | 97.3% (inactive) | 1.22% (inactive) | 4.08% (inactive) |
| COc1ccccc1CCNC(=O)CSc1nc(-c2ccco2)cc(C(F)(F)F)n1 |  |  |  |  |  |  |  | -13.3% (inactive) | -5.15% (inactive) | -1.65% (inactive) | 102% (inactive) | 93.7% (inactive) |  | 6.42% (inactive) |
| CC(c1ccco1)N(C(=O)c1ccc(S(=O)(=O)N2CCCCC2)cc1)c1ccccn1 (stereo not drawn) | 87.5% (inactive) | 86% (inactive) | -8.22% (inactive) | 94.2 | 86 | -4.03% (inactive) | 1.27% (inactive) | -17.7% (inactive) | 2.26% (inactive) | -4.13% (inactive) | 97.4% (inactive) |  | 1.19% (inactive) | 3.18% (inactive) |
| CCn1c(=O)c2cc(C(=O)Nc3cc(C)on3)sc2c2ccccc21 |  |  |  |  |  |  |  | -16.6% (inactive) | -25.2% (inactive) | -6.36% (inactive) | 92.1% (inactive) | 71.5% (inactive) |  | 4.19% (inactive) |
| COc1ccc(C(=O)CSc2nnc(-c3ccccc3)o2)cc1 |  |  |  |  |  |  |  | 4.92% (inactive) | 15.3% (inactive) | -0.88% (inactive) | 95.6% (inactive) | 88.8% (inactive) |  | 7.56% (inactive) |
| CCOC(=O)C1CCN(S(=O)(=O)C(F)(F)c2nc3ccccc3s2)CC1 |  |  |  |  |  |  |  | -10.6% (inactive) | -6.5% (inactive) | -2.27% (inactive) | 82.2% (inactive) | 87.5% (inactive) |  | 5.28% (inactive) |
| COCCn1c(=O)[nH]c2cc(C(=O)NCCCN3CCN(c4ccc(F)cc4)CC3)ccc2c1=O | 97.8% (inactive) | 100% (inactive) | 3.64% (inactive) | 96.6 | 100 | 0% (inactive) | -2.38% (inactive) | -12.8% (inactive) | -0.415% (inactive) | -0.08% (inactive) | 86.2% (inactive) |  | 0.63% (inactive) | 8.31% (inactive) |
| CCN1CCN(c2cc(C)c3cc(NC(=O)c4cncc(Br)c4)ccc3n2)CC1 |  |  |  |  |  |  |  | -4.93% (inactive) | -2.12% (inactive) | -6.22% (inactive) |  |  |  | -0.98% (inactive) |
| CC1(C)Cc2c(c(=S)nc(-c3ccccc3)n2CCCN2CCOCC2)CO1 |  |  |  |  |  |  |  | -12.8% (inactive) | 6.05% (inactive) | -3.1% (inactive) | 97.2% (inactive) |  |  | 2.19% (inactive) |
